Measurements published in PMC6212790, “How bacterial xenogeneic silencer rok distinguishes foreign from self DNA in its resident genome”.
In all, about 33,000 sequences were measured (“e-score”: median about -0.037, highest 2% from about 0.34 on). This is one part of a sample in which the highest values are shown more often than they occur.

target: T1, GST-Rok (full length) (Bacillus subtilis subsp. subtilis str. …, UniProt O34857 1-191); experiment: protein binding microarray; Rok is a gene silencer of Bacillus subtilis; high values mean tight binding; conditions: protein: recombinant; tags: GST (pTH5325, pDEST15-Magic modified); dsDNA, one strand shown
T1 sequence: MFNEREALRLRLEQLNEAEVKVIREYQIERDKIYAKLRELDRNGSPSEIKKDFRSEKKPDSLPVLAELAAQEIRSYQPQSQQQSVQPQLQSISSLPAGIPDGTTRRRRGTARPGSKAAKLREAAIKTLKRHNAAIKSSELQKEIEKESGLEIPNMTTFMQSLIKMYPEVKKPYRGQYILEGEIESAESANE
Method in brief: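 Every oligonucleotide joins a 25-mer constant primer to a 35-mer variable part drawn from a de Bruijn sequence of order 10, so each non-palindromic 8-mer appears at least 32 times and each palindromic 8-mer 16 times. The preference for every 8-mer is reported as a unitless, rank-based enrichment score (E-score). This score spans 0.5 for the most favored 8-mer to −0.5 for the most disfavored.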

Row | Sequence | binding signal [E-score]
1 | ATGTACCA | 0.342
2 | CTATTTAC | 0.342
3 | GAAGTAGC | 0.182
4 | CATCGTTC | -0.0505
5 | GTATTATA | 0.35
6 | CGCTTTTC | 0.046
7 | AAGTACTA | 0.389
8 | CTATACAC | 0.216
9 | GACTATCA | -0.0777
10 | CTTATAAA | 0.0863
11 | TTATACAA | 0.294
12 | GTCGTTTA | 0.0636
13 | AAACTAGC | 0.362
14 | AGTAGAAC | 0.267
15 | CAGATAGA | 0.172
16 | CTCTAACC | -0.055
17 | CAAGGTCG | -0.126
18 | ACAGTGTA | 0.268
19 | ACTAGTAG | 0.426
20 | ATGTATAA | 0.385
21 | AACGTAGT | 0.0637
22 | AACTAAAC | 0.138
23 | ACCTAGGG | -0.142
24 | AATACTAC | 0.419
25 | GCCTGTAC | -0.0711

Row | Sequence | binding signal [E-score]
26 | ACCATGCT | -0.182
27 | ACTTCACT | 0.0809
28 | CCCGGCCG | -0.162
29 | CAGTGGTA | 0.258
30 | AATAAGGC | -0.0153
31 | ATAGTTAA | 0.329
32 | CATCGTAA | 0.169
33 | GCTACTAA | 0.199
34 | AGATATCG | 0.218
35 | CCACTGAA | -0.106
36 | CAGTTATA | 0.288
37 | CAGACGAA | -0.0357
38 | CACTAGAA | 0.224
39 | ATTTTATA | 0.41
40 | GCTATACA | 0.201
41 | TAGTAATA | 0.408
42 | CACAAGTA | 0.183
43 | AGTATAGA | 0.159
44 | GTATTAAA | 0.109
45 | GGTAGTAA | 0.335
46 | GAGACTGA | 0.0243
47 | GCAAACAA | -0.152
48 | CCTAGTAC | 0.125
49 | CCTATCCA | -0.0329
50 | GTCCAGAA | -0.0598

Row | Sequence | binding signal [E-score]
51 | CTAGATGA | 0.0637
52 | CTATATTA | 0.384
53 | CATATTTA | 0.324
54 | ATGAATTA | 0.353
55 | GGCATCTA | -0.0204
56 | CTGGCTCA | 0.0475
57 | CTGCAATA | 0.13
58 | GCATTAGA | 0.129
59 | ATAGTTTA | 0.346
60 | AGAAACTG | 0.12
61 | ACCTAATA | 0.176
62 | GTTACGTA | 0.169
63 | AAGTGGTC | -0.0764
64 | ACATGTTG | -0.0393
65 | CCTTACCG | 0.0725
66 | GTTATGTA | 0.269
67 | ACAAATAC | 0.249
68 | ACTACTCG | 0.187
69 | CCTGTAAG | -0.159
70 | ATAATTCC | 0.213
71 | CAATAGTG | 0.287
72 | ATTTTGTA | 0.232
73 | CACTAAGC | -0.0899
74 | CCAGTAGA | 0.166
75 | CCGAACTC | 0.0171

Row | Sequence | binding signal [E-score]
76 | ATTCTAGC | 0.257
77 | GTCCCGCA | -0.196
78 | GTCTACAA | 0.11
79 | GGACTCTA | -0.165
80 | GTAATACA | 0.247
81 | CAGCTGGA | -0.0564
82 | AATATATC | 0.412
83 | GTGACAAC | -0.0442
84 | CATACATA | 0.366
85 | GACAAATC | -0.0534
86 | AGACTAAA | -0.0347
87 | AGATTTTA | 0.294
88 | GGTAGCTA | 0.341
89 | ATTACCTG | 0.126
90 | ATTTTATG | 0.251
91 | CATACCGC | -0.0931
92 | ATTACTAC | 0.355
93 | CACATACA | 0.167
94 | CTAATCTA | 0.362
95 | AATGTAGA | 0.389
96 | AGCGGTTA | -0.138
97 | TACTACCA | 0.386
98 | CTAGGAAC | -0.0546
99 | CCTATATA | 0.123
100 | GGTAAAAC | 0.192

Row | Sequence | binding signal [E-score]
101 | AATAGATT | 0.388
102 | GTTGGCGA | -0.0273
103 | AAATGTAC | 0.343
104 | GTAGTATA | 0.423
105 | CGTTACAA | 0.151
106 | GATATAGA | 0.228
107 | ACATATGA | 0.069
108 | CTTTACGA | 0.0116
109 | AGGCGTGC | -0.13
110 | CGGAGGAA | -0.194
111 | CGTTTGAA | -0.00324
112 | ATATACTG | 0.391
113 | AGTATCTC | 0.238
114 | GCTATCAC | 0.244
115 | CTTAGTAC | 0.206
116 | CCTCTAAC | -0.0188
117 | TAGTACGA | 0.359
118 | ATAGATAG | 0.34
119 | AAGTTTGA | -0.0342
120 | CATCTATA | 0.199
121 | CTGGACTA | 0.0592
122 | AGCGCTGG | -0.124
123 | TAGATATA | 0.339
124 | CGGCTATC | -0.0522
125 | ATCGAAAC | 0.0448

Row | Sequence | binding signal [E-score]
126 | GCTAACGA | 0.123
127 | CTAATCGA | 0.122
128 | ATAATTAA | 0.29
129 | CTAATCGC | 0.18
130 | AGAGGTGA | -0.164
131 | TATACAGA | 0.342
132 | CGCAAGCC | -0.112
133 | ACACAAGC | -0.0939
134 | ATTATTAA | 0.0696
135 | GTTAGAAC | 0.0808
136 | AGTTATTC | 0.069
137 | CAAAAAGA | -0.0731
138 | ACGAGAAA | -0.0804
139 | ATAGTTGA | 0.228
140 | AATCTAGC | 0.2
141 | AGTTACTG | 0.207
142 | ACAAAACT | 0.085
143 | AAATGATT | -0.0952
144 | ACGCCGAC | -0.196
145 | CTAGATAC | 0.22
146 | ATCGTCCA | -0.0609
147 | ATAGGTAG | 0.41
148 | AGTATCTG | 0.189
149 | ATTTATAG | 0.398
150 | CTATAATA | 0.355

Row | Sequence | binding signal [E-score]
151 | CTATATCA | 0.231
152 | CTTATTTA | 0.148
153 | AATCTAAT | 0.263
154 | GTTATGAA | 0.155
155 | CGGTAGGA | 0.281
156 | CGTAGATC | 0.21
157 | ACTAATAT | 0.385
158 | AAATACTA | 0.454
159 | CAAATATA | 0.345
160 | AAAATAGT | 0.407
161 | CGTACTAG | 0.0856
162 | CCATATAC | 0.251
163 | AGGATTCA | -0.117
164 | CGCTATTA | 0.211
165 | AGATGTAA | 0.17
166 | ATTAGTTC | 0.172
167 | CATTCTTC | 0.0507
168 | ACTAATTC | 0.359
169 | AGCTAGAT | 0.215
170 | CAGTAACA | 0.0586
171 | TGAACCCA | -0.0568
172 | AATCATTA | 0.158
173 | TAGGTTCA | 0.128
